A selection: hits, their analogues and other compounds. The true share with any hit is near 2.9%.
A549 tox – Nrf2 qHTS screen for inhibitors: counterscreen for cytotoxicity | A549 ARE-Fluc cells, CellTiter-Fluor viability, 18-24 h | Potency, µM (doses to about 46 µM), for inactives: at the top dose activity change, negative = cytotoxicity, actives largely listed as inhibitors | actives 0.16% (n = 390,000) | AID 504648, 2011; note: % is set by controls: 0 for no effect and ±100 for the full control effect
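Cytotoxicity counterscreen: CellTiter-Fluor fluorescence was measured in A549 ARE_Fluc cells after 18-24 h of compound exposure in a concentration series. The subsequent BugLite luminescent read reports ARE-luciferase activity.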
Nrf2 block – Nrf2 qHTS screen for inhibitors | A549 ARE-Fluc reporter, luciferase luminescence, 18-24 h | Potency, µM (titrated, usually from 46 µM), for the others: at the top dose activity change, negative = inhibition, actives largely listed as inhibitors | actives 2.1% (n = 360,000) | AID 504444, 2011; note: % is set by controls: 0 for no effect and ±100 for the full control effect; nearly all actives have a fitted effect of over 60% in size
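Concentration-response testing used A549 ARE_Fluc cells at 5000 cells/well. Following an 18-24 h compound incubation, viability was read by fluorescence (Ex 405/Em 525) and luciferase output by luminescence.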
ATXN2 expr inh – Primary qHTS for Inhibitors of ATXN expression; HEK-293 ATXN2-luciferase reporter, luminescence, 24 h; Potency, µM (doses to about 57 µM), for the others: at the top dose activity change, negative = inhibition, most hits filed as inhibitors; actives 0.72% (n = 360,000); AID 1745845, 2022; note: % is set by controls: 0 for no effect and ±100 for the full control effect; nearly all actives have a fitted effect of over 55% in size
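ATXN2-luciferase reporter cells (luciferase flanked by upstream and downstream ATXN2 gene portions) were treated 24 h at 37 °C with compounds at up to 57 uM. SteadyGlo luminescence gave expression; GF-AFC fluorescence gave viability.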
ATXN viability – Viability Counterscreen for Primary qHTS for Inhibitors of ATXN expression. S2 cells (HEK-293 line with an ATXN2-luciferase reporter) viability, CellTiter-Fluor protease fluorescence, 24 h. Potency, µM (highest dose often 56.7 µM), actives largely listed as cytotoxic. actives 0.49% (n = 400,000); note: nearly all actives have a fitted effect of over 40% in size
Nrf2 activator – qHTS of Nrf2 Activators | Potency, µM (doses to about 46.1 µM), for inactives: at the top dose activation, usual class: activators | actives 0.31% (n = 410,000) | AREc32 ARE-luciferase reporter (MCF7-derived line), luminescence, 24 h; note: % of control where 0% means no effect; nearly all actives have a fitted effect of over 65% in size
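AREc32 cells carrying an ARE-driven firefly luciferase reporter were seeded at 1000 cells/well in OPTI-MEM with 5% FBS, then exposed to compound for 24 hr at 37 deg C. Luminescence was read with Steady-Glo after 30 min at RT.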
Starred values were filed as active, the others as inactive; i = inactive; ? = inconclusive; / = no result shown; ! = not active in a repeat; [ ] = remark or other dose. Calls come from the whole dose curve; as a rule, active = well fitted curve in the direction sought with a large enough effect; inconclusive = small, poorly fitted or top-dose-only effect, or another doubt; inactive = no such curve, though single readings can be large; an effect the other way counts as inactive or inconclusive. Potency is the fitted concentration of half-maximal effect.

SMILES | A549 tox | Nrf2 block | ATXN2 expr inh | ATXN viability | Nrf2 activator
COC(=O)[C@@H]1CCCN1Cc1ccc2c(c1)CN(Cc1ccc3c(c1)CCCN3C)CCO2 | / | / | / | i | /
CCOC(=O)c1scc(-c2ccc(C)cc2)c1S(=O)(=O)Nc1cccc(CC)c1 | 6.1% | ? | -6.5% | i | 7.2%
Cc1c(P(=S)(c2ccccc2)c2ccccc2)c2ccccc2n1C/C=C/c1ccccc1 | -0.8% | 7.6% | / | / | /
COC(=O)c1sccc1NC(=O)Nc1cccc([N+](=O)[O-])c1 | -1.7% | -1.4% | 0.1% | i | 3.7%
CCOc1ccc(N(C)S(=O)(=O)c2ccc(C)c(C(=O)NCc3cccs3)c2)cc1 | -4.5% | 16.4µM* | -15.3% | i | 0.2%
Cc1ccc(C)c(NC(=S)NC(NC(=O)Cc2cccc3ccccc23)C(Cl)(Cl)Cl)c1 (configuration not stated) | 20.6µM* | 20.6µM* | 17.8µM* | 15.8µM* | 24.6%
O=c1oc2ccccc2c(Nc2ccc(Cl)cc2)c1[N+](=O)[O-] | -4.0% | 16.4µM* | -37.1% | i | 14.0%
CCOC(=O)C1=C(CSc2nc3ccccc3s2)NC(=O)NC1c1cc(C)ccc1C (configuration not stated) | -6.3% | ? | -36.0% | ? | 5.0%
Cc1cc(=O)oc2cc(O[C@@H]3SC[C@@H](O)[C@H](O)[C@H]3O)ccc12 | / | / | 12.9% | i | /
COc1cccc(NC(=O)Nc2nc(-c3ccc(OC)c(OC)c3)cs2)c1 | 16.4µM* | 7.31µM* | 3.16µM* | 8.91µM* | -1.9%
O=C(Nc1cnc2sccn2c1=O)c1ccccc1Cl | 10.0% | 2.8% | 9.3% | i | 11.2µM*
Cc1ccc(O)c(NC(=O)c2cc(C)no2)c1 | 1.3% | ? | 23.3% | i | 12.6µM*
Cc1cc(-c2ccnc(-n3ncc(C(=O)NCC(C)(C)N4CCOCC4)c3C)n2)c(C)s1 | / | / | / | i | /
Cc1c(C(=O)Nc2ccncc2)sc2nc(-c3ccccc3)cn12 | -3.6% | 10.3µM* | -21.8% | i | 3.1%
CC(=O)c1ccc(-c2cc([C@H]3[C@H]4C=CC[C@@H](C)[C@@H]4C(=O)N3Cc3ccccc3)ccc2F)cc1 | -12.8% | 20.6µM* | ? | i | 3.4%
Cc1cc(NS(=O)(=O)c2ccc3c(c2)CCC(=O)N3)ccc1F | -2.7% | ? | / | / | /
COC1=C(Br)C(=O)c2ncccc2C1=O | ? | ? | 15µM* | 23.8µM* | -1.4%
C=CC[C@@H](Cc1ccc(F)cc1)C(=O)OC[C@@H]1CCCN1C(=O)[C@H](CC=C)CC(=O)N(CCO)Cc1ccccc1 | -26.8% | ? | ? | 20µM* | -1.2%
CCOC(=O)c1ccc(/C=C2/C=C(c3ccccc3)N(c3ccc(Cl)c(C(=O)O)c3)C2=O)cc1 | -10.2% | ? | 10.6µM* | ? | ?
COc1ccc(NC(=O)CC2SC(N3CCOCC3)=NC2=O)cc1OC (configuration not stated) | -4.3% | 14.6µM* | 2.9% | i | 0.0%
COCC(=O)Nc1cc(C(=O)NC2CCCc3ccccc32)c2c(c1)nc(-c1ccncc1)n2C (configuration not stated) | / | / | / | i | /
COc1ccc(C(=O)Nc2ccc3nc4c(c(Nc5ccc(OC)c(OC)c5)c3c2)CCCC4)c(OC)c1 | ? | ? | ? | 28.2µM* | 12.9%
COc1ccc(C(=O)Nc2ccc3c(c2)CCCN3S(=O)(=O)c2ccc(C)cc2)c(OC)c1 | 3.7% | / | 11.3% | i | 4.1%
COc1ccc(-c2nc(Cn3c(SCc4cccc(F)c4)nc4cccnc43)c(C)o2)cc1 | -24.6% | 20.6µM* | / | / | -1.2%
Cc1ccc2nc(-c3ccc(Cl)cc3)c(Cc3cccc(Cl)c3)n2c1 | / | / | ? | 28.2µM* | 11.4%
SMILES | A549 tox | Nrf2 block | ATXN2 expr inh | ATXN viability | Nrf2 activator
CCOC(=O)N1CCN(S(=O)(=O)c2ccc(C(=O)NNc3nc4cc(C)cc(C)c4s3)cc2)CC1 | ? | 3.66µM* | ? | i | -0.1%
CC(C)(C)c1ccc(S(=O)(=O)N2CCN(Cc3noc(CCC(=O)N4CCCCC4)n3)CC2)cc1 | 3.7% | -24.9% | / | / | 3.8%
CCc1ccccc1NC(=O)CSc1ncccc1C(=O)O | 1.5% | / | 2.5% | i | 0.3%
N#Cc1c(NC(=O)c2ccccc2Cl)n(Cc2ccccc2)c2nc3ccccc3nc12 | ? | 16.4µM* | -38.6% | i | 5.2%
COc1ccc(NC(=O)COC(=O)c2c3c(nc4ccccc24)CCCC3)cc1Cl | ? | 23.1µM* | -17.9% | ? | -0.8%
COc1ccccc1-c1ccnc(-n2ncc(C(=O)NCC3(N4CCOCC4)CCCC3)c2C)n1 | / | / | / | i | /
